# Records with an inconclusive call do not appear. Active and inactive are the calls of the source. Calls come from the whole dose curve; as a rule, active = well fitted inhibition curve with a large enough effect; inconclusive = small, poorly fitted or top-dose-only effect, or effect the other way; inactive = flat fitted curve, though single readings scatter.
# Target: Menin (Homo sapiens) (UniProt O00255)
# Test: Confirmation of Inhibitors Targeting the Menin-MLL Interaction in MLL Related Leukemias: Confirmation in an HTRF (commercial TR-FRET) Assay using His-tagged menin and biotin-labeled MLL peptide
# Conditions: His-menin / biotin-MLL peptide binding; series mostly up to 126 µM; activity change, negative = inhibition: at the top concentration
# Excerpt: qHTS Assay for Inhibitors Targeting the Menin-MLL Interaction in MLL Related Leukemias
# NIH Chemical Genomics Center [NCGC]
# NIH Molecular Libraries Probe Centers Network [MLPCN]
# Assay Submitter (PI): Jolanta Grembecka, Tomasz Cierpicki, University of Virginia
# Translocations of the MLL (Mixed Lineage Leukemia) gene are frequently found in human leukemias affecting both children and adults. Fusion of MLL to one of more than 60 genes results in generation of oncogenic proteins upregulating Hox genes, which are vital to blood cell development. Patients harboring fusion of the MLL gene suffer from aggressive leukemias and respond poorly to available therapies. All of the oncogenic fusion proteins have a preserved N-terminal fragment of MLL that has been identified to interact with menin. It has been recently discovered that association with menin is critical to the leukemogenic activity of the MLL fusion oncoproteins. Selective targeting of the menin-MLL interaction could provide an attractive therapeutic approach to develop novel drugs for MLL-related leukemias. Small molecules blocking the menin-MLL interaction should reverse the oncogenic potential of MLL fusion proteins.
# We have developed and optimized a fluorescence polarization-based assay for the identification of Menin-MLL inhibitors. The assay was run employing two different MLL-derived peptides. The present assay uses a 12 amino acid peptide labeled with fluorescein at its N-terminus. This peptide consists of the menin high affinity binding motif from MLL and is potently bound by menin. Another peptide with a mutated sequence, labeled with Texas Red, was used in parallel as a less stringent screen for inhibitors.
# The present assay uses an alternate technology to confirm hits from the primary screen - homogeneous time resolved fluorescence (HTRF).
# The Menin protein, the MLL-wild type (w.t.) derived peptide (N-terminal 12 amino acids), the MLL-derived peptide labeled with Texas Red and the MLL-w.t. peptide labeled with Fluorescein were kindly supplied by laboratory of Dr. Jolanta Grembecka, University of Virginia. All protein and peptide solutions were stored in single use aliquots at -80C. The Eu3+ Cyrptate-conjugated mouse monoclonal antibody anti-6 Histidine (Eu3+-AB) and the Streptavidin-XL665 conjugate (XL665) were purchased from Cisbio International (Bedford, MA). All antibody and XL665 conjugate solution stocks were stored in single use aliquots at -20C. The Buffer components for all assays were purchased from Sigma-Aldrich (St. Louis, MO) and Invitrogen (Carlsbad, CA).
# 1. HTRF reaction buffer: 50 mM Tris-HCl pH 7.5, 50 mM NaCl, 1mM DTT.
# Before use, 0.05% BSA is added.
# 2. His6-Menin protein, MLL-w.t. labeled with biotin.
# Stored in singe use aliquots at -80C.
# 3. MLL-w.t. unlabeled peptide as positive control: 10 uM final in HTRF buffer.
# 1. Prepare His6-Menin at 200 nM, MLL-w.t.-biotin at 80 nM in HTRF buffer.
# 2. Prepare His6-Menin at 200 nM, MLL-w.t.-biotin at 80 nM and 10 uM MLL-w.t. unlabeled mixture in HTRF buffer.
# 3. Dispense 10 ul per well of reagent in step 1 in columns 2, 4-24 in a black 384 well plate, dispense 10 ul per well of reagents from steps 2 in column 1. Incubate plate at ambient for 15 minutes.
# 4. Transfer 1 uL per well of compound to plate and incubate at ambient for 1 hr.
# 5. Dispense 10uL of the donor (6His-Cryptate, 3.5 nM final conc.) and acceptor (SA_XL, 10nM final conc.) complex in the HTRF buffer with 0.01% BSA. Incubate for 1h.
# % is set by controls: 0 for no effect and ±100 for the full control effect; potency is the fitted concentration of half-maximal effect.
# Sequence of Menin (Homo sapiens) (O00255 whole entry, looked up): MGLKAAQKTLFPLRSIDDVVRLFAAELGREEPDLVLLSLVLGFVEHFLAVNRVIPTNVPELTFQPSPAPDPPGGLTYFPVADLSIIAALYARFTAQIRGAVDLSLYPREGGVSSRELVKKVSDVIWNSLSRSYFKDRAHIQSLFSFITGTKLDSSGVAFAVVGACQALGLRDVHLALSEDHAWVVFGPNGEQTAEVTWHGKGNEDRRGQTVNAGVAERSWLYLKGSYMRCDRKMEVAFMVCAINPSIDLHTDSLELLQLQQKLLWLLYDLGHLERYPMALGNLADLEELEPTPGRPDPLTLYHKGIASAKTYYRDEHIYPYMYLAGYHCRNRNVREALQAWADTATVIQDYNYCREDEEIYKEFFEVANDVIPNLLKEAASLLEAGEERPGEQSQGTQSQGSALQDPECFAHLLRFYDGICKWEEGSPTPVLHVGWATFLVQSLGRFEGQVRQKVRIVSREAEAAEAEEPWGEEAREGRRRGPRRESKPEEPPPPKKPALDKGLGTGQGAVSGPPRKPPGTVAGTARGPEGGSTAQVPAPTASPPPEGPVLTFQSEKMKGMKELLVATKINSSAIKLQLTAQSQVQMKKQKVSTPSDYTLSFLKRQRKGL
SMILES,"activity change, negative = inhibition",Potency
O=C(Nc1ccc2ccccc2c1)c1nn(C23CC4CC(CC(C4)C2)C3)cc1Br,-23.2% (inactive),–
OC12C3C4CC5C6C4C1C6C(C53)N2CCc1cccc(F)c1 (stereo unspecified),2.72% (inactive),–
Cc1cc(C(=O)NP(=O)(N2CCOCC2)N2CCOCC2)c(C)n1C1CC1,0.817% (inactive),–
O=C(O)CN1C(=O)CN=C(c2ccccn2)c2cc(Cl)ccc21,1.01% [at 383 µM] (inactive),–
c1cc2cc(c1)C[n+]1ccc(c3ccccc31)NCc1ccc(cc1)CNc1cc[n+](c3ccccc13)C2,–,282 µM (active)
O=c1oc2ccccc2c(O)c1C(c1ccccn1)c1c(O)c2ccccc2oc1=O,-2.51% (inactive),–
CCOP(=O)(OCC)C(NC(=O)c1ccccc1C)C(Cl)(Cl)Cl (stereo unspecified),-1.29% [at 383 µM] (inactive),–
CCCCn1c(=O)c(C(=O)Nc2ccsc2C(=O)OC)c(O)c2ccccc21,-11% (inactive),–
COc1cc(-c2ccc(-[n+]3nc(-c4ccccc4)nn3-c3ccc([N+](=O)[O-])cc3)c(OC)c2)ccc1-[n+]1nc(-c2ccccc2)nn1-c1ccc([N+](=O)[O-])cc1,–,56.2 µM (active)
CCOC(=O)Cc1csc(NC(=O)c2c(O)c3ccccc3n(CCC(C)C)c2=O)n1,-27.4% (inactive),–
O=C1NC(=O)C(=Cc2ccc3ccccc3c2)C(=O)N1,-10.3% [at 383 µM] (inactive),–
CC[C@]12C=CCN3CC[C@@]4(c5ccc(OC)cc5N(C)[C@H]4[C@@](O)(C(=O)OC)[C@@H]1OC(C)=O)C32 (stereo partly specified),4.48% (inactive),–
C[N+](C)(C)CC#CCN1CCCC1=O,1.22% [at 383 µM] (inactive),–
COc1cc(/C=N/n2cnnc2)ccc1OC(=O)N(C)C,-5.4% [at 383 µM] (inactive),–
C[C@@H]1CC[C@@]2(NC1)O[C@H]1C[C@H]3[C@@H]4CC=C5C[C@@H](O)CC[C@]5(C)[C@H]4CC[C@]3(C)[C@H]1[C@@H]2C,3.39% (inactive),–
COc1ccc(C(O)P(=O)(Oc2ccccc2)Oc2ccccc2)cc1 (stereo unspecified),-5.29% [at 383 µM] (inactive),–

# Reference: PubChem BioAssay AID2778 (National Center for Advancing Translational Sciences (NCATS), 2010)
